Here are results for 96 molecules from PubChem BioAssay AID463173 (ICCB-Longwood Screening Facility, Harvard Medical School, 2010).

Among all 52,000 compounds or so, about 1,700 (3.3%) were called active. The sample holds actives, similar compounds and a random draw of the others, so the mix is not that of the screen. No stated cut-off is given here; in the data, active means survival mostly below about 52% (no sharp cut-off); inactive means mostly above about 56%.

The subject of this experiment is Wild type. Put plainly: growth inhibition of S. aureus wild type versus tarO mutant, primary screen, teichoic acid synthesis inhibitors, RN4220, OD600 (AID 463173). To be noted: S. aureus RN4220 wild type/DeltatarO growth, OD600, 18 h, active compounds read low, screened at 18.75 µg/mL (by protocol).
`CCOC(=O)c1cc(-c2ccccc2)n(CC(=O)Nc2cc(Cl)c(OC)cc2OC)c1C`: the survival was 128% (inactive).

As to `COc1ccc(C(=O)NCc2nnc(SCC(=O)Nc3ccccc3)n2-c2ccc(F)cc2)cc1`, the survival is 78% (inactive).

With `Cc1cccc(-c2noc(-c3ccc(N4CCN(C)CC4)c([N+](=O)[O-])c3)n2)c1`, the survival was -3% (active).

On to `Cc1ccccc1CSc1nc(-c2cccc(F)c2)nc2c1Cc1c(CO)cnc(C)c1O2`, for which the survival was 85% (inactive).

As to `Cc1ccc(C(=O)ON=C2CCN(C)CC2)cc1`, the survival is 108% (inactive).

With `Cc1cccc(N2C(=O)C(CC(=O)Nc3cccc(F)c3)N(CCc3ccncc3)C2=O)c1` (stereo unspecified), the survival was 84% (inactive).

With `CCOC(=O)NNC(=O)C1CCC(C)CC1` (stereo unspecified), the survival was 64% (inactive).

Consider `CCSc1nc(NC(C)=O)nn1C(C)=O`, for which the survival was 103% (inactive).

With `CC(C)(C)c1ccc(C(=O)NC2CCNCC2)cc1`, the survival was 108% (inactive).

Take `CCC(=O)Nc1ccc(CC)cc1-c1nc2ccccc2n(CC(=O)c2ccc(OC)cc2)c1=O`: the survival was 74% (inactive).

Turning to `CCOC(=O)c1cnc2c(ccc3ccccc32)c1Nc1cccc(C(F)(F)F)c1`, the survival was 37% (inactive).

`COc1ccc(-c2cnc(C)o2)cc1S(=O)(=O)Nc1ccc(C)c(F)c1`: the survival was 60% (inactive).

Regarding `CC(=O)Nc1ccc(S(=O)(=O)N2CCC(c3ccncc3)CC2)cc1`, the survival was -6% (active).

Regarding `Cc1cccn2c(=O)cc(COc3cccc(NC(=O)c4ccccc4F)c3)nc12`, the survival was -6% (active).

On to `COCCCNC(=O)C(=O)NCC(c1ccc2c(c1)OCO2)N1CCOCC1` (stereo unspecified), for which the survival is 87% (inactive).

Turning to `CC(=O)N1CCCc2cc(S(=O)(=O)N(C)CC(=O)Nc3cccc(Cl)c3C)ccc21`, the survival was 68% (inactive).

Take `COc1ccc(NC(=O)CCc2c(C)nc3c(-c4ccc(F)cc4)c(C)nn3c2C)c(OC)c1`: the survival is 78% (inactive).

In the case of `O=C(O)CN1C(=O)/C(=C\c2ccccc2)SC1=S`, the survival is 102% (inactive).

As for `COc1cccc(-c2nc(CSCC(=O)NCCc3ccc(Cl)cc3)c(C)o2)c1`, the survival is -1% (active).

On to `O=C(CCn1c(=O)c2ccccc2n(Cc2cccc(Cl)c2)c1=O)NCCc1ccccc1`, for which the survival is 74% (inactive).

Turning to `CCCOc1ccc(C2C(=O)N(C3CCCCCC3)CC(=O)N2CCC2=CCCCC2)cc1OC` (stereo unspecified), the survival is 123% (inactive).

Take `COc1cc(Cn2c(=O)oc3ccc(C)cc32)ccc1OCCC(C)C`: the survival is -7% (active).

Regarding `COc1cc(N(C(=O)c2ccco2)C(C(=O)NC2CCCC2)c2ccc(C)cc2)ccc1-n1cnnn1` (stereo unspecified), the survival was 105% (inactive).

On to `Cc1ccc(C(=O)NCC(c2ccco2)S(=O)(=O)c2cccs2)cc1C` (stereo unspecified), for which the survival was 99% (inactive).

Regarding `O=C(c1ccc2c(c1)OCCO2)N(Cc1cccnc1)c1nc2c(Cl)cccc2s1`, the survival is 128% (inactive).

Regarding `CCOC(=O)c1ccc(NC(=O)c2cnc3c(-c4ccc(F)cc4)c(C)nn3c2C)cc1`, the survival was 120% (inactive).

On to `CCn1cc(S(=O)(=O)c2ccccc2)c(=O)c2cc(F)c(F)cc21`, for which the survival is 82% (inactive).

As to `CCCc1nn2c(=O)cc(COC(=O)c3cccc(NC(=O)COc4ccc(F)cc4)c3)nc2s1`, the survival was 80% (inactive).

Regarding `CC(=O)Nc1ccc(S(=O)(=O)N2CCC(Oc3ccc(-n4cnnn4)cc3)CC2)cc1`, the survival is 118% (inactive).

As for `Cc1cc(C)cc(OCC(=O)Nc2ccc(S(=O)(=O)Nc3onc(C)c3C)cc2)c1`, the survival is 73% (inactive).

Regarding `CNS(=O)(=O)c1cn(CC(=O)N2CCN(c3cc(C)ccc3C)CC2)cc1S(=O)(=O)NC`, the survival is 83% (inactive).

`CC(C)CCOc1ccc(C2N=C(N)Nc3nc4ccccc4n32)cc1` (stereo unspecified): the survival was -15% (active).

As for `CC(C)CN(CC(C)C)c1nc(-c2ccc(Cl)cc2)nc2ccccc12`, the survival was -1% (active).

For `COc1ccccc1C(=O)N(Cc1nc(-c2cccc(C)c2)no1)C(C)C`, the survival was 56% (inactive).

With `O=C(Cn1cc(SCc2ccccc2)c2ccccc21)N1CCCCCC1`, the survival is 83% (inactive).

Take `O=C(CCn1ccc2cc(S(=O)(=O)N3CCCC3)ccc21)NCc1ccccc1Br`: the survival was 72% (inactive).

In the case of `COc1cc(NC(=O)CSc2nc3ncccc3o2)cc(OC)c1`, the survival is 57% (inactive).

On to `Cc1ccc(C)c(CS(=O)(=O)c2cn(CC(=O)N(C(C)C)C(C)C)c3ccccc23)c1`, for which the survival was 77% (inactive).

Take `CCC(C)NC(=O)CSc1c2c(nc3cc(Cl)ccc13)CCCC2` (stereo unspecified): the survival was 82% (inactive).

On to `COc1ccc(NC(=O)c2cc3c(=O)n(Cc4cccs4)ccc3nc2C)c(OC)c1`, for which the survival is 83% (inactive).

For `COc1ccc(OCCCn2c(C3CC(=O)N(c4ccc(F)cc4)C3)nc3ccccc32)cc1` (stereo unspecified), the survival was 85% (inactive).

`Cc1ccc2nc(N3CCN(c4cccc(Cl)c4)CC3)c3nnnn3c2c1`: the survival was 72% (inactive).

For `COCCn1c(C)cc(O)c(C(c2ccccc2)N2CCN(C)CC2)c1=O` (stereo unspecified), the survival is 87% (inactive).

Consider `CCOC(=O)c1c(-c2ccccc2)csc1NC(=O)c1cc(-c2cccc(OC)c2)on1`, for which the survival is 72% (inactive).

As to `Cc1cccc(N2CCN(C(c3ccccc3)c3nnc(-c4ccccc4F)o3)CC2)c1C` (stereo unspecified), the survival was 43% (inactive).

With `CCCCN(CC)C(=O)Cn1ncc2c3ccccc3n(CCC)c2c1=O`, the survival is 98% (inactive).

Consider `CCc1cccc(-n2c(C)nc3c(cnn3-c3ccc(C)c(C)c3)c2=O)c1`, for which the survival is 2% (active).

With `CCOC(=O)c1c(-c2ccccc2)csc1NC(=O)c1cc(-c2ccc(Cl)cc2)on1`, the survival was 85% (inactive).

For `CCc1ccc(C(=O)CC2(O)C(=O)N(CCc3ccccc3)c3ccc(Br)cc32)cc1` (stereo unspecified), the survival is 36% (inactive).

As to `Cc1ccc(S(=O)(=O)c2nc(-c3ccccc3)oc2N2CCN(c3ccccc3)CC2)cc1`, the survival is 86% (inactive).

As to `NC(=O)CSc1nc2ccc(NC(=O)COc3ccccc3)cc2s1`, the survival was 86% (inactive).

Regarding `Cc1ccc(-n2ncc3c(N(C)Cc4ccccc4)ncnc32)cc1`, the survival is 85% (inactive).

For the molecule `COC(=O)COc1ccc(Oc2nc(NC(C)(C)C)nc(N(C)C)n2)nn1`, the survival is 85% (inactive).

In the case of `COc1ccc(-c2noc(-c3cccc(OC)c3OC)n2)cc1`, the survival is -3% (active).

Consider `Cc1ccc(OCc2nc(C#N)c(NCCc3ccccc3)o2)cc1`, for which the survival is -1% (active).

Regarding `CCOC(=O)c1cccc(NC(=O)N2Cc3ccccc3Oc3ncccc32)c1`, the survival is 81% (inactive).

Turning to `COc1nc(-c2ccc(C)cc2)ccc1-c1noc(-c2ccccc2Br)n1`, the survival was 2% (active).

Regarding `CC(=O)Nc1ccccc1-c1nc2cc(C#N)c(C#N)cc2[nH]c1=O`, the survival was 108% (inactive).

On to `N#Cc1ccccc1Cn1c(SCC(=O)NCc2ccccc2)nc2ccccc21`, for which the survival was 75% (inactive).

In the case of `NCC(O)CN1CCN(Cc2ccccc2)CC1` (stereo unspecified), the survival was 105% (inactive).

As to `CCOC(=O)c1ccc(N2C(=O)c3[nH]nc(-c4ccc(OC)cc4)c3C2c2ccc(C)cc2)cc1` (stereo unspecified), the survival was 89% (inactive).

For the molecule `Cc1cn2c(=O)cc(COC(=O)c3ccc(NC(=O)COc4ccccc4F)cc3)nc2s1`, the survival was 85% (inactive).

For the molecule `CCOC(=O)c1c(C)c(-c2ccccc2)n(CC(=O)Nc2ccc(OCC)cc2)c1C`, the survival was 82% (inactive).

Take `CC(C)(C)OC(=O)N1CCC(c2nnc(SCc3ccccc3F)o2)CC1`: the survival is 73% (inactive).

As for `COc1ccc(N2CCN(S(=O)(=O)c3cc(Br)cc4c3N(C(=O)C3CC3)CC4)CC2)cc1`, the survival was 90% (inactive).

For `CCCn1c(=O)n(-c2ccccc2)c(=O)c2sc3ccccc3c21`, the survival is 93% (inactive).

As to `COc1cccc(C2C(C(=O)Nc3ccc(Cl)cc3)=C(C)Nc3c(C(=O)Nc4ccccc4)cnn32)c1OC` (stereo unspecified), the survival was 93% (inactive).

For `COc1ccc2ncc3c(-c4ccccc4)nn(-c4ccc(C)c(C)c4)c3c2c1`, the survival is 0% (active).

Turning to `Cc1cc(NC(=O)CSc2nc(-c3cccc(F)c3)nc3c2c(=O)n(C)c(=O)n3C)no1`, the survival was 68% (inactive).

Regarding `CC1CCN(c2oc(-c3cccs3)nc2S(=O)(=O)c2ccc(Cl)cc2)CC1`, the survival was -8% (active).

With `CCc1ccc(NC(=O)C2CCN(c3nn4cc(-c5ccc(OC)cc5)nc4s3)CC2)cc1`, the survival is 71% (inactive).

`Cc1ccccc1-c1nc(CN2CCC(C(=O)NCc3ccccc3Cl)CC2)c(C)o1`: the survival is 85% (inactive).

Take `CCOC(=O)c1c(C)oc2nc(C)nc(Nc3cc(C)ccc3OC)c12`: the survival was 85% (inactive).

Turning to `O=C(NCc1ccccc1F)C(=O)NCC(c1ccc2c(c1)OCO2)N1CCOCC1` (stereo unspecified), the survival is 71% (inactive).

As to `COCCn1c(SCC(=O)Nc2cc(Cl)ccc2OC)nc2c([nH]c3ccccc32)c1=O`, the survival is 132% (inactive).

For `CCc1ccc(NCc2cc3ccc(OC)cc3n(CC(=O)Nc3ccccc3C)c2=O)cc1`, the survival is 84% (inactive).

Turning to `CCOC(=O)/C(C#N)=N\Nc1ccccc1OC`, the survival was 105% (inactive).

`COc1cccc(CSc2nnc(-c3ccc(F)cc3)o2)c1`: the survival was 113% (inactive).

As to `CCOC(=O)c1c(C)oc2c1c(O)c(N=O)c1ccccc12`, the survival was 7% (active).

With `COCCCNC(=O)CSc1nc2c(sc3ccccc32)c(=O)n1CCc1ccccc1`, the survival was 64% (inactive).

For `CCN(C(=O)C(=O)Nc1ccc2nc3n(c(=O)c2c1)CCCCC3)c1ccc(F)cc1`, the survival is 94% (inactive).

Take `COc1ccc(-c2nnc(SCC(=O)Oc3c(C)cccc3C)o2)cc1OC`: the survival was 117% (inactive).

As for `COc1ccc(CN(C(=O)c2cc(=O)c3ccccc3o2)C2CCS(=O)(=O)C2)cc1OC` (stereo unspecified), the survival is 118% (inactive).

Regarding `Cc1ccc(-c2nc(S(=O)(=O)c3ccc(Cl)cc3)c(N3CCCCC3)o2)cc1`, the survival is 5% (active).

In the case of `CC1=C(C(=O)Nc2ccc(C)cc2C)C(c2cccs2)n2nc(SCc3ccccc3Cl)nc2N1` (stereo unspecified), the survival was 76% (inactive).

Regarding `Cc1ccc(CCNC(=O)C2COc3ccccc3C2)cc1` (stereo unspecified), the survival is 88% (inactive).

In the case of `COc1ccc(-c2cc(C(F)(F)F)nc(NCc3ccc(Cl)cc3)n2)cc1`, the survival was -3% (active).

In the case of `Cc1ccc(-c2nn(CC(=O)NC3CCCCC3)c3c2cnc2ccc(F)cc23)cc1C`, the survival was -3% (active).

For the molecule `CCNC(=S)N1CCC(n2cnc3ccccc32)CC1`, the survival was 98% (inactive).

For `Cc1ccc(-c2onc(C)c2C)cc1S(=O)(=O)N1CCc2ccccc21`, the survival was 117% (inactive).

Consider `CCCN(CCC)CCCNC(=O)Cn1cnc2onc(-c3ccc(F)cc3)c2c1=O`, for which the survival was 73% (inactive).

For `CCCCN(C)CC(O)Cn1cc(/C=C/C(=O)c2ccc(Br)cc2)c2ccccc21` (stereo unspecified), the survival is 15% (active).

Take `FC(F)(F)c1cccc(N2CCN(c3nc4ccccc4n4cnnc34)CC2)c1`: the survival is 2% (active).

In the case of `CCSc1nc2ccccc2c(OCc2cc(C(=O)OC)ccc2OC)c1C(=O)OC`, the survival was -15% (active).

Take `Cc1cccc(-c2nnc(SCC(=O)OC(C)C)n2C)c1`: the survival was 106% (inactive).

As to `CCCCOc1ccc(C(=O)N(Cc2nc(-c3ccc(Cl)cc3)no2)C(C)C)cc1`, the survival is 85% (inactive).
